Measurements as given in the supplement of paper PMC10849652.
Of roughly 7,900 targets only a part is listed; those with a hit were picked by preference. About 0.6% of all pairs of compound and target were hits.

Compound: COc1cccc2cc(-c3nc([C@H]4CC[C@H](C(=O)O)CC4)n4ncnc(N)c34)[nH]c12
Assay: log2 fold change, soluble protein after heating vs DMSO (PISA); higher = thermal stabilisation; K562 cells, 10 uM, 30 min; active = over 0.2 and 3.5 SD of the protein, either way, in both replicates (recomputed)
Outline: (§1)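 For each measurement, 10 μM compound was applied for 30 min to K562 cells at 2×10^6 cells/mL. Aliquots were heated for 3 min across 48°C-58°C, pooled, and extracted in PBS with 0.5% NP-40 at 4°C; the supernatant after 21,000xg for 90 min was soluble protein. This was quantified by TMTpro 16plex LC-MS/MS with channel sums equalised, and thermal stability was reported relative to control samples from duplicates, on a log2 fold-change scale.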

Chain of UniProt P04066 (P04066 whole entry, looked up): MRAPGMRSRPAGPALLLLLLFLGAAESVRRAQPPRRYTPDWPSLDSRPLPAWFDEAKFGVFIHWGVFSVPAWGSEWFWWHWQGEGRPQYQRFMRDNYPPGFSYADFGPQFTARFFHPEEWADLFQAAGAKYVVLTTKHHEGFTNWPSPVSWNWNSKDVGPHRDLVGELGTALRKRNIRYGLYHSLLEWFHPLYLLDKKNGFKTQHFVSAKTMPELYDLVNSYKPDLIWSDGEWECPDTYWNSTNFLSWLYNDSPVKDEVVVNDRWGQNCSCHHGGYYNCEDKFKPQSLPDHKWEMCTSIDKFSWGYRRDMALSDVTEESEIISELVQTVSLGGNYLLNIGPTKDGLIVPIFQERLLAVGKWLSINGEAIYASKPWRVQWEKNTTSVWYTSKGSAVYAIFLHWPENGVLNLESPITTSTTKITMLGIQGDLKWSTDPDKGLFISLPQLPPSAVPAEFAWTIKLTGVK
Chain of UniProt Q7Z4H3 (Q7Z4H3 whole entry, looked up): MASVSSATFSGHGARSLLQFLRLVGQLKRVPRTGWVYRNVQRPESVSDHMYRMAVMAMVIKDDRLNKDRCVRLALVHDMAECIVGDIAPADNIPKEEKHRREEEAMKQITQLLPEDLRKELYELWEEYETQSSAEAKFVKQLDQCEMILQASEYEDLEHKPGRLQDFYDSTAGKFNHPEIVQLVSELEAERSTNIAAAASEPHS
Chain of UniProt P50213 (P50213 whole entry, looked up): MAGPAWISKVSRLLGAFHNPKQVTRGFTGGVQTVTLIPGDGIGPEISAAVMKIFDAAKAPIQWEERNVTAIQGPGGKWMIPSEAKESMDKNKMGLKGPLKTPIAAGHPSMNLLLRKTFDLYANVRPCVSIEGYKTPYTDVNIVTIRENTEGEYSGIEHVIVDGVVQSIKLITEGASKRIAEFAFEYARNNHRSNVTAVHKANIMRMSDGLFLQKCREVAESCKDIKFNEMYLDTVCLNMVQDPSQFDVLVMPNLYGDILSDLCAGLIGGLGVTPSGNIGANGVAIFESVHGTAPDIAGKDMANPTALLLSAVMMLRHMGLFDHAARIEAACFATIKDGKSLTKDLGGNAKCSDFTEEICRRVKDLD
Chain of UniProt Q5SSJ5 (Q5SSJ5 whole entry, looked up): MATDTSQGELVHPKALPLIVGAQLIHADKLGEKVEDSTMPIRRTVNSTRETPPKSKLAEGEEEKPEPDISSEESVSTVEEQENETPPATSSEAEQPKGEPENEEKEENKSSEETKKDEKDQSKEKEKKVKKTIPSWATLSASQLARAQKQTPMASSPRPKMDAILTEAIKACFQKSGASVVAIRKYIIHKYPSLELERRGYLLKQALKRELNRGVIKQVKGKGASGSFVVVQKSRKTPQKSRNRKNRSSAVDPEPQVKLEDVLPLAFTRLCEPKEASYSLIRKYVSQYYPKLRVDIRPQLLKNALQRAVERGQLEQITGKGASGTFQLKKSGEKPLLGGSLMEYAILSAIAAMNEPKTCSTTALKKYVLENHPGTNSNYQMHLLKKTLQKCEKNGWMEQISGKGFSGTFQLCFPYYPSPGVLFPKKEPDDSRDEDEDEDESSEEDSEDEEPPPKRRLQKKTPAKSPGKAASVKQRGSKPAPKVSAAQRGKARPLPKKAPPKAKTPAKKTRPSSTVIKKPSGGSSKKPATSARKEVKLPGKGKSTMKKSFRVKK
Chain of UniProt P0CL80 (P0CL80 whole entry, looked up): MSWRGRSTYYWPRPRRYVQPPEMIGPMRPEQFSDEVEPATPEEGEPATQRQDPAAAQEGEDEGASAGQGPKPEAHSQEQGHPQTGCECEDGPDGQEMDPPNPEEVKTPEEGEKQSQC
Chain of UniProt Q06546 (Q06546 whole entry, looked up): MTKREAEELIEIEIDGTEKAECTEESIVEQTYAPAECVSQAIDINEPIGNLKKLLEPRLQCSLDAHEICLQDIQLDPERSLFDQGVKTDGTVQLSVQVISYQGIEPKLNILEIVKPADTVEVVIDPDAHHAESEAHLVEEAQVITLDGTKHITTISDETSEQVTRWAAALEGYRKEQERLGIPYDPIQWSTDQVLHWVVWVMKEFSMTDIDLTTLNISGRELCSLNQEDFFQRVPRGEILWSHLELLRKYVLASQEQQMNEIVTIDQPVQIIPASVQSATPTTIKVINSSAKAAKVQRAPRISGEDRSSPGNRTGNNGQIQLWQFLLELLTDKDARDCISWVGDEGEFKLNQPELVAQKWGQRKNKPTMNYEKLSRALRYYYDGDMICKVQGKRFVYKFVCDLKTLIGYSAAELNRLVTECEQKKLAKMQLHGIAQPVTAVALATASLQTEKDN
Chain of UniProt Q96I24 (Q96I24 whole entry, looked up): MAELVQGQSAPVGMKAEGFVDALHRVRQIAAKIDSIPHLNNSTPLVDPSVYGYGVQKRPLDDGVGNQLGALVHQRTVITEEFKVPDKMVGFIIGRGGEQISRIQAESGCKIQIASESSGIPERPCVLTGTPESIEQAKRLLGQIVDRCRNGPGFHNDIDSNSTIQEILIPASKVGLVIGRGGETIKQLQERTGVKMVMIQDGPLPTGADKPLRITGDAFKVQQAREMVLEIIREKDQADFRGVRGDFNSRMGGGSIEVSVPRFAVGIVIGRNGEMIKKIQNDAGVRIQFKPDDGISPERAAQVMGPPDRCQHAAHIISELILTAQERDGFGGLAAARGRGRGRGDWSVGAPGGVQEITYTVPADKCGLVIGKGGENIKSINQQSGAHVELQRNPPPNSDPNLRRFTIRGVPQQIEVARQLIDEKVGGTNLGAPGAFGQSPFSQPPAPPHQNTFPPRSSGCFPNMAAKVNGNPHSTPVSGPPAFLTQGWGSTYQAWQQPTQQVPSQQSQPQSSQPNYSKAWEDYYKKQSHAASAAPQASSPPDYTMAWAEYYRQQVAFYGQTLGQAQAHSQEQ
Chain of UniProt Q7Z4V5 (Q7Z4V5 whole entry, looked up): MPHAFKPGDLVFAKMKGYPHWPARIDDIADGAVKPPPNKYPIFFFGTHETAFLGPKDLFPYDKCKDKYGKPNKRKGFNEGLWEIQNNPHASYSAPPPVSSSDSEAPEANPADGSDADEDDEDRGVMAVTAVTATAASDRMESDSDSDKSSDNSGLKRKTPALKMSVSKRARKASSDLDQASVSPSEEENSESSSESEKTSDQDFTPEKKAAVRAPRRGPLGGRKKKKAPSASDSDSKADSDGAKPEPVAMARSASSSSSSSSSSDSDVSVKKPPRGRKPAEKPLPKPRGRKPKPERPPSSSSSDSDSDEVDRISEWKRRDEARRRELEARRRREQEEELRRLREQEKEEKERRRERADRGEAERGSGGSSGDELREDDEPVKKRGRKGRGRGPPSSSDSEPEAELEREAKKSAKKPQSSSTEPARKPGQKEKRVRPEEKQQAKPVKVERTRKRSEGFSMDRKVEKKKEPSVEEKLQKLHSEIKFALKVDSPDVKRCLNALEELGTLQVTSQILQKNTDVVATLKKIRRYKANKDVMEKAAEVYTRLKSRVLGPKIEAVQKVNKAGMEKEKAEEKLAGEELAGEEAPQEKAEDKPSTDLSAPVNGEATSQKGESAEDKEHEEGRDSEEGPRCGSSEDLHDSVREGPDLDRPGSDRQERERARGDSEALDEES
Chain of UniProt P31943 (P31943 whole entry, looked up): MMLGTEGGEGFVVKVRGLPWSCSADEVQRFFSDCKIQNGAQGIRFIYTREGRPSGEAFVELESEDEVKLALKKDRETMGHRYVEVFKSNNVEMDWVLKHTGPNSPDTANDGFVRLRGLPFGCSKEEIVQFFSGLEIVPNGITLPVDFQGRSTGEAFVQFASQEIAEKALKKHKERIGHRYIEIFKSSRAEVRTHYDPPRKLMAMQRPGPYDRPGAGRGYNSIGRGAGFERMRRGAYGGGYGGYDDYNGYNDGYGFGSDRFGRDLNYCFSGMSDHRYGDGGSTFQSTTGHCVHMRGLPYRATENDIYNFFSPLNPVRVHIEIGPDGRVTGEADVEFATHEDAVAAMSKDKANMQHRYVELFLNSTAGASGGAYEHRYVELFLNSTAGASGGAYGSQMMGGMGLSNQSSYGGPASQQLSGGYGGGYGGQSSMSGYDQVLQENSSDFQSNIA
Chain of UniProt P30519 (P30519 whole entry, looked up): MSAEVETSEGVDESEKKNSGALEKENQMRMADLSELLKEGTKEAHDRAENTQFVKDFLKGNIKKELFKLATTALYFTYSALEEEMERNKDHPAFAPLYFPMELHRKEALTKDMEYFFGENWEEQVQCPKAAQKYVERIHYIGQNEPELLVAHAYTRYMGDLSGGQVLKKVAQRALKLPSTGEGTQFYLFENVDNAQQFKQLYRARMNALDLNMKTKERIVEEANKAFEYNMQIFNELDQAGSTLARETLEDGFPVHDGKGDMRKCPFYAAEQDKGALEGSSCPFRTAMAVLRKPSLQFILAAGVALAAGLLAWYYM
Chain of UniProt Q8NB37 (Q8NB37 whole entry, looked up): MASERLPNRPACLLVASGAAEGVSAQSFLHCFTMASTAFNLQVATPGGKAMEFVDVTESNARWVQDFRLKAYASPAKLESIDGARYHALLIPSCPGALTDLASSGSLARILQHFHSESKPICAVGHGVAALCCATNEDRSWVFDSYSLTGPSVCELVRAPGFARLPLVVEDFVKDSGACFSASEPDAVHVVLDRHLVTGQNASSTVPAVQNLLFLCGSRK
Chain of UniProt Q53GQ0 (Q53GQ0 whole entry, looked up): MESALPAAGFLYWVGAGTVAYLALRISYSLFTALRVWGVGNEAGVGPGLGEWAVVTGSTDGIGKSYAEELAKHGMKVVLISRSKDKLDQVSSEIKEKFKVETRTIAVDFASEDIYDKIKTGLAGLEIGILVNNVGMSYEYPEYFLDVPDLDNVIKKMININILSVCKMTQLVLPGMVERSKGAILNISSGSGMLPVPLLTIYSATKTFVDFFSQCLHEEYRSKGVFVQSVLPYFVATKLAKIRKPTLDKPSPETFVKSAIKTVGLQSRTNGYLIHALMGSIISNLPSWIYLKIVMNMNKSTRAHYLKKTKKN
Chain of UniProt Q03013 (Q03013 whole entry, looked up): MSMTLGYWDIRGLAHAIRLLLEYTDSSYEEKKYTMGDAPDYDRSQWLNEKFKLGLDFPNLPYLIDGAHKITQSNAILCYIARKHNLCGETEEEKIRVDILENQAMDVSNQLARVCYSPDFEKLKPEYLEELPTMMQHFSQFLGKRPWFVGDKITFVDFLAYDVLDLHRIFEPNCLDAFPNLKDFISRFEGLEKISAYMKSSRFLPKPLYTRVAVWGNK

Target | log2 fold change
GAPVD1 isoform 6 (UniProt Q14C86) | -0.068 (inactive)
IDH3A (UniProt P50213) | 0.022 (inactive)
GALNT4 (UniProt Q8N4A0) | 0.025 (inactive)
HMOX2 (UniProt P30519) | -0.041 (inactive)
HIP1R (UniProt O75146) | 0 (inactive)
GBF1 (UniProt Q92538) | -0.054 (inactive)
HSD17B12 (UniProt Q53GQ0) | 0.045 (inactive)
GABPA (UniProt Q06546) | 0.029 (inactive)
HTATIP2 isoform 3 (UniProt Q9BUP3) | 0.054 (inactive)
HDDC2 (UniProt Q7Z4H3) | 0.068 (inactive)
HLTF (UniProt Q14527) | -0.126 (inactive)
GATD1 (UniProt Q8NB37) | 0.052 (inactive)
HP1BP3 (UniProt Q5SSJ5) | -0.024 (inactive)
GTF3C4 (UniProt Q9UKN8) | -0.011 (inactive)
FUCA1 (UniProt P04066) | 0.1 (inactive)
FAM91A1 (UniProt Q658Y4) | 0.035 (inactive)
GLRX3 (UniProt O76003) | -0.018 (inactive)
GAGE12F (UniProt P0CL80) | 0.123 (inactive)

Target | log2 fold change
HDGFL2 (UniProt Q7Z4V5) | 0.04 (inactive)
GMEB2 (UniProt Q9UKD1) | 0.027 (inactive)
GLYR1 (UniProt Q49A26) | -0.07 (inactive)
FNTA (UniProt P49354) | 0.044 (inactive)
IFI30 (UniProt P13284) | 0.01 (inactive)
GABARAPL2 (UniProt P60520) | 0 (inactive)
HIKESHI (UniProt Q53FT3) | 0.009 (inactive)
GSTM4 (UniProt Q03013) | 0.068 (inactive)
FIS1 (UniProt Q9Y3D6) | 0.069 (inactive)
IDI1 isoform 2 (UniProt Q13907) | 0.039 (inactive)
HNRNPH1 (UniProt P31943) | 0.068 (inactive)
HIST2H3A (UniProt Q71DI3) | -0.367 (inactive)
FHOD1 (UniProt Q9Y613) | -0.253 (inactive)
GLUD1 (UniProt P00367) | 0.057 (inactive)
FBXO7 (UniProt Q9Y3I1) | 0.011 (inactive)
HIC2 (UniProt Q96JB3) | -0.066 (inactive)
FUBP3 (UniProt Q96I24) | 0.009 (inactive)

Compound: CS(=O)(=O)CCNCc1ccc(-c2ccc3ncnc(Nc4ccc(OCc5cccc(F)c5)c(Cl)c4)c3c2)o1 [lapatinib]
Assay: as above
Outline: as §1

Target | log2 fold change
GAPVD1 isoform 6 (UniProt Q14C86) | 0.041 (inactive)
IDH3A (UniProt P50213) | 0.017 (inactive)
GALNT4 (UniProt Q8N4A0) | -0.028 (inactive)
HMOX2 (UniProt P30519) | -0.045 (inactive)
HIP1R (UniProt O75146) | -0.041 (inactive)
GBF1 (UniProt Q92538) | -0.036 (inactive)
HSD17B12 (UniProt Q53GQ0) | 0.369 (active)
GABPA (UniProt Q06546) | 0.048 (inactive)
HTATIP2 isoform 3 (UniProt Q9BUP3) | -0.015 (inactive)
HDDC2 (UniProt Q7Z4H3) | 0.037 (inactive)
HLTF (UniProt Q14527) | 0.013 (inactive)
GATD1 (UniProt Q8NB37) | -0.064 (inactive)
HP1BP3 (UniProt Q5SSJ5) | 0.044 (inactive)
GTF3C4 (UniProt Q9UKN8) | 0.029 (inactive)
FUCA1 (UniProt P04066) | 0.047 (inactive)
FAM91A1 (UniProt Q658Y4) | 0.045 (inactive)
GLRX3 (UniProt O76003) | 0.062 (inactive)
GAGE12F (UniProt P0CL80) | -0.028 (inactive)

Target | log2 fold change
HDGFL2 (UniProt Q7Z4V5) | -0.019 (inactive)
GMEB2 (UniProt Q9UKD1) | -0.022 (inactive)
GLYR1 (UniProt Q49A26) | 0.169 (inactive)
FNTA (UniProt P49354) | 0.04 (inactive)
IFI30 (UniProt P13284) | 0.147 (inactive)
GABARAPL2 (UniProt P60520) | -0.006 (inactive)
HIKESHI (UniProt Q53FT3) | -0.021 (inactive)
GSTM4 (UniProt Q03013) | 0.031 (inactive)
FIS1 (UniProt Q9Y3D6) | 0.008 (inactive)
IDI1 isoform 2 (UniProt Q13907) | -0.014 (inactive)
HNRNPH1 (UniProt P31943) | 0.046 (inactive)
HIST2H3A (UniProt Q71DI3) | 0.065 (inactive)
FHOD1 (UniProt Q9Y613) | 0.014 (inactive)
GLUD1 (UniProt P00367) | 0.178 (inactive)
FBXO7 (UniProt Q9Y3I1) | -0.082 (inactive)
HIC2 (UniProt Q96JB3) | 0.207 (inactive)
FUBP3 (UniProt Q96I24) | 0.006 (inactive)
